Measurements from the supplement of paper PMC12636033.
± gives the standard deviation of the averaged measurements. In all, about 33,000 sequences were measured (“E-score (rank enrichment, -0.5 to 0.5)”: median about -0.0043, highest 2% from about 0.24 on). The entries come from a sample that favours the highest values as a whole.

These sequences were tested on 2Sp-muMax20 (muMax20 with two 2,6-bis(methyl)pyridine Cys staples) (assay: PBM 8-mer E-score (E-score (rank enrichment, -0.5 to 0.5)); higher = stronger preferential binding).
Protocol: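 Protein binding microarray (universal PBM chip covering all 10-mers in fixed probe flanks) with chemically synthesized human Max(13-93) bHLH-LZ analogs (not full-length Max) bearing noncanonical residues (hArg, Tha, Aib, Nle at 65) and aromatic Cys staples. Read-out per 8-mer (and its reverse complement): E-score (rank-based enrichment, -0.5 to 0.5) and Z-score of median probe intensity.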

Sequence	PBM 8-mer E-score
AGGGTGGG	0.245 ± 0.073
TAGGATAA	0.0706 ± 0.063
CGTGAAAA	0.109 ± 0.014
GACTACAC	0.016 ± 0.034
AATATTAC	0.294 ± 0.0036
CATATATC	0.232 ± 0.0054
ATTTATGA	0.149 ± 0.03
CCCGCCAG	-0.131 ± 0.01
ACGCACGC	0.157 ± 0.12
ATGTATTA	0.21 ± 0.014
GACAATAA	0.188 ± 0.0055
TATCTTGA	0.123 ± 0.099
ATAGCCGA	-0.00055 ± 0.0078
GTGGGATA	0.292 ± 0.047
ACCCCTCC	0.246 ± 0.0062
ATGATAGC	0.278 ± 0.023
ACATAAGT	0.132 ± 0.017
ACCCTCCC	0.26 ± 0.043
CGGATAAC	-0.215 ± 0.003
CCCCTTCA	0.248 ± 0.1
AAGAGCCT	0.00281 ± 0.074
ATAATACC	0.209 ± 0.033

Sequence	PBM 8-mer E-score
AGTAGAAA	0.142 ± 0.006
AAGGTCAT	-0.149 ± 0.0067
AGTATACC	0.0537 ± 0.062
AATTAATA	0.285 ± 0.03
TAAGACGA	0.118 ± 0.035
ACAGGACC	-0.187 ± 0.045
CACGCGTA	0.175 ± 0.043
AAAATCAG	0.0292 ± 0.03
CCCGCCCA	0.396 ± 0.012
GCACTCAA	-0.0947 ± 0.092
GGCCGTAC	0.0557 ± 0.032
ACGTGAAC	0.0294 ± 0.091
GTCCATCA	-0.0683 ± 0.092
AAACATGA	0.0601 ± 0.067
GGGGTCGA	-0.0201 ± 0.04
CACTCAAG	0.0104 ± 0.039
AATTTATC	0.105 ± 0.038
CGAACCTA	-0.123 ± 0.015
ACAGAGAA	0.129 ± 0.14
ACGCTTTC	-0.00481 ± 0.013
AGGAACAT	-0.135 ± 0.031
AATCCCCA	0.161 ± 0.02

Sequence	PBM 8-mer E-score
CCTATTCG	-0.105 ± 0.0044
CGGTGATC	-0.15 ± 0.0077
AACGTGAC	0.147 ± 0.045
CAGTCTCA	-0.0913 ± 0.013
AATACAAA	0.28 ± 0.018
CTCCTCTA	-0.151 ± 0.013
AACATATG	0.0968 ± 0.03
ATCAATCG	0.16 ± 0.038
CGTACGAA	0.19 ± 0.0087
GCATGATA	0.226 ± 0.0026
ACGTCCAT	-0.0323 ± 0.032
CGATGTGA	0.0746 ± 0.018
CATGTGGA	0.16 ± 0.0062
ACATGTTG	0.268 ± 0.089
ACGTGTAG	0.0238 ± 0.1
TATAAAAA	0.307 ± 0.015
AACGTGCA	0.149 ± 0.025
CTCATGTC	-0.0319 ± 0.027
ATGCCTAG	0.0159 ± 0.081
GATCTTCC	-0.219 ± 0.038
ATCAACTC	0.0114 ± 0.058
CCCAACAA	0.177 ± 0.0058

Sequence	PBM 8-mer E-score
TAACTATA	0.255 ± 0.07
ACATAATC	0.109 ± 0.04
TAACGTGA	0.093 ± 0.036
ACCTTATG	0.0929 ± 0.036
TCATGTAA	0.0907 ± 0.036
CCATGTAC	-0.0575 ± 0.098
TATAAATA	0.203 ± 0.1
CAGGAACC	-0.307 ± 0.049
CATAGCAA	0.199 ± 0.072
CACATTAG	0.00777 ± 0.035
ACACAAAC	0.271 ± 0.025
AGCACGCA	0.00395 ± 0.075
AGCTCAGA	-0.181 ± 0.0029
CTATGTGC	0.13 ± 0.017
GTGTAATA	0.162 ± 0.042
ATATAGTA	0.231 ± 0.019
AGCATTAT	0.266 ± 0.05
ACGTGCCC	0.1949 ± 0.0017
ATGGGGTC	0.0299 ± 0.041
ACACATGT	0.326 ± 0.044
CTTATGCA	0.0234 ± 0.047
AAGGGGCT	0.271 ± 0.019

Sequence	PBM 8-mer E-score
GGGAGTTA	0.245 ± 0.029
ACATAGCG	0.00456 ± 0.11
AACTTACC	-0.00702 ± 0.031
CTAATGTA	0.0902 ± 0.11
CATGCAAC	0.281 ± 0.056
CACGTGAA	0.392 ± 0.022
TTGTACAA	0.331 ± 0.11
ATCCCCAT	0.104 ± 0.064
AAACAGAC	0.143 ± 0.097
CGTCCTAG	-0.188 ± 0.035
AACGCGCT	-0.0289 ± 0.021
GACAATAC	0.144 ± 0.15
AAGAGACA	0.252 ± 0.042
GCCCACCA	0.078 ± 0.038
AATGATAA	0.0232 ± 0.082
CTATTTTA	0.224 ± 0.026
CTTTCGTC	-0.0338 ± 0.038
CCTGCCCG	-0.0476 ± 0.0022
GACGTGTA	-0.0461 ± 0.043
ATTATAAC	0.247 ± 0.041
GATTGATA	0.115 ± 0.015
